Measurements: PubChem BioAssay (NCI)
Compounds without any hit were thinned out: in the full panel of roughly 83,000, 20% have a hit.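 Compound tested at a single concentration for 48 hours in 96-well plates; a percent growth value below 10 was scored as active.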 Unmarked numbers belong to inactive results. The source made the active and inactive calls.

Legend:
Assay in all cases: NCI-60 one-dose screen, 48 h (100 = growth as untreated, 0 = no growth, -100 = all killed)
Details in all cases: 10 µM unless noted
NCI-H23 lung = tested on: NCI-H23 lung
NCI-H322M lung = tested on: NCI-H322M lung
HOP-62 NSCLC = tested on: HOP-62 NSCLC
NCI-H460 lung = tested on: NCI-H460 lung
HOP-92 NSCLC = tested on: HOP-92 NSCLC
A549/ATCC NSCLC = tested on: A549/ATCC NSCLC
786-0 renal = tested on: 786-0 renal
COLO 205 colon = tested on: COLO 205 colon
DU-145 prostate = tested on: DU-145 prostate
K-562 leukemia = tested on: K-562 leukemia
MALME-3M melanoma = tested on: MALME-3M melanoma
MDA-MB-231 breast = tested on: MDA-MB-231 breast
RXF 393 renal = tested on: RXF 393 renal
SF-268 CNS = tested on: SF-268 CNS
SF-295 CNS = tested on: SF-295 CNS
SF-539 CNS = tested on: SF-539 CNS
UACC-257 melanoma = tested on: UACC-257 melanoma
M14 melanoma = tested on: M14 melanoma
HCT-15 colon = tested on: HCT-15 colon
NCI-H522 lung = tested on: NCI-H522 lung

SMILES	growth (NCI-H23 lung)	growth (NCI-H322M lung) [%]	growth (HOP-62 NSCLC) [%]	growth (NCI-H460 lung)	growth (HOP-92 NSCLC)	growth (A549/ATCC NSCLC) [%]	growth (786-0 renal) [%]	growth (COLO 205 colon)	growth (DU-145 prostate)	growth (K-562 leukemia) [%]	growth (MALME-3M melanoma) [%]	growth (MDA-MB-231 breast)	growth (RXF 393 renal)	growth (SF-268 CNS) [%]	growth (SF-295 CNS) [%]	growth (SF-539 CNS)	growth (UACC-257 melanoma)	growth (M14 melanoma) [%]	growth (HCT-15 colon)	growth (NCI-H522 lung)
CCOC(=O)c1c2c(c(C)n1Cc1ccc(OC)cc1)-c1oncc1CC2	87.7%	78.5	62	99.1%	60.6%	84.8	79.6	137%	96%	92	125	115%	88.1%	81.5	91.3	79.5%	106%	121	91.3%	–
COC(=O)[C@H](NC(=O)C1(C)CCC[C@]2(C)[C@H]3C[C@H]4C(C(C)C)=C[C@]3(CC[C@@H]12)[C@@H]1C(=O)CCC(=O)[C@@H]14)C(C)C (stereo partly drawn)	103%	96.2	99.8	113%	96.8%	94.4	102	110%	106%	96.9	104	90.8%	105%	96.5	94.8	100%	104%	102	95.3%	–
CC1(C)CC2(C)OC2C2(C1)N=NC(=Nc1ccccc1)O2 (stereo not drawn)	88.9%	103	60.9	79.5%	87.6%	54.1	36.3	73%	67.2%	19.5	57.1	91.8%	-1.33% (active)	83.3	65.6	83.7%	64.2%	65.4	9.91% (active)	–
CCN1C(=O)N(c2ccccc2)C2NN=c3s/c(=C4\C(=O)N(C(C)C)c5ccccc54)c(=O)n3C21 (stereo not drawn)	46.5%	54.4	36.2	5.98% (active)	95.7%	21	28.3	2.82% (active)	9.07% (active)	10.6	65.2	32.9%	-6.1% (active)	36.7	17.9	-2.62% (active)	76.4%	10.9	17.7%	–
Cn1nc(C(F)(F)F)c(-c2ccc(Cl)c(C(F)(F)F)c2)c1-c1ccc(OCc2ccc(Cl)cc2)cc1O	-6.46% (active)	18.1	50.5	–	-22.4% (active)	12.8	28.4	24.5%	19%	–	12.2	8.7% (active)	–	26	12.8	34.4%	2.35% (active)	35.4	8.53% (active)	-13.7% (active)
O=C(Nc1ccsc1C(=O)NC1CCCCC1)c1ccc(F)cc1	100%	116	103	–	71.1%	103	101	104%	119%	88.5	99.9	87.2%	95.6%	104	110	101%	114%	101	–	108%
CC1CCCCN1CCCNC(=O)c1ccc2c(c1)sc1nc(-c3ccc(F)cc3)cn12 (stereo not drawn)	92.1%	107	90.9	–	83.1%	108	78.8	98%	105%	77	98.3	75.2%	91.7%	92.8	109	98.6%	124%	97.1	–	102%
COc1cc(/C=C2\CN(C)C/C(=C\c3cc(CN4CCOCC4)c(O)c(OC)c3)C2=O)cc(CN2CCOCC2)c1O	37.3%	67.5	68.9	–	93.2%	56.8	76.6	45.2%	28.5%	29.1	65.6	69.5%	78%	56.9	77.1	34.8%	71.2%	66.4	64.8%	41%
